Measured values taken from ChEMBL document CHEMBL2218924, “A broad activity screen in support of a chemogenomic map for kinase signalling research and drug discovery” (Biochem J, 2013).

Columns and labels:
[1] = biological target: Tyrosine-protein kinase SYK (Homo sapiens) (UniProt P43405); details: at 10 µM
[2] = biological target: T1, Mitogen-activated protein kinase kinase kinase 7 (Homo sapiens) (UniProt O43318); details: at 1 µM
T1 sequence (whole entry): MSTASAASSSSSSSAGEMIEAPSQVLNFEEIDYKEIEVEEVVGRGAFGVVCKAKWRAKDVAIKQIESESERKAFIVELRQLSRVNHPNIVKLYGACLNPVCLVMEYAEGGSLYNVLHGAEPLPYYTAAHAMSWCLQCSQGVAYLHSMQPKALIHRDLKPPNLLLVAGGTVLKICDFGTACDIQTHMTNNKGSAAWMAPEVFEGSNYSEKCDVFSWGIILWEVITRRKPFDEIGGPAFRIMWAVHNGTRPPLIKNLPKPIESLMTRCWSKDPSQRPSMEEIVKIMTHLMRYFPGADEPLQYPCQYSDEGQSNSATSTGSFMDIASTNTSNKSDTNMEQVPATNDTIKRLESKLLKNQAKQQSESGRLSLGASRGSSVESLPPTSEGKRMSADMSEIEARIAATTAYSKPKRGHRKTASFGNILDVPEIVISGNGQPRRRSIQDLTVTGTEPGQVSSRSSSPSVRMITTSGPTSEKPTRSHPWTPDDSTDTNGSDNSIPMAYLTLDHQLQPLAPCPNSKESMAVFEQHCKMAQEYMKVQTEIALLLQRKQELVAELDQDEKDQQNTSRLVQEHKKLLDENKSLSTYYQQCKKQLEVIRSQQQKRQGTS

[3] = biological target: T1, Mitogen-activated protein kinase kinase kinase 7 (Homo sapiens); details: at 10 µM
[4] = biological target: T2, Serine/threonine-protein kinase TAO1 (Homo sapiens) (UniProt Q7L7X3); details: at 1 µM
T2 sequence (whole entry): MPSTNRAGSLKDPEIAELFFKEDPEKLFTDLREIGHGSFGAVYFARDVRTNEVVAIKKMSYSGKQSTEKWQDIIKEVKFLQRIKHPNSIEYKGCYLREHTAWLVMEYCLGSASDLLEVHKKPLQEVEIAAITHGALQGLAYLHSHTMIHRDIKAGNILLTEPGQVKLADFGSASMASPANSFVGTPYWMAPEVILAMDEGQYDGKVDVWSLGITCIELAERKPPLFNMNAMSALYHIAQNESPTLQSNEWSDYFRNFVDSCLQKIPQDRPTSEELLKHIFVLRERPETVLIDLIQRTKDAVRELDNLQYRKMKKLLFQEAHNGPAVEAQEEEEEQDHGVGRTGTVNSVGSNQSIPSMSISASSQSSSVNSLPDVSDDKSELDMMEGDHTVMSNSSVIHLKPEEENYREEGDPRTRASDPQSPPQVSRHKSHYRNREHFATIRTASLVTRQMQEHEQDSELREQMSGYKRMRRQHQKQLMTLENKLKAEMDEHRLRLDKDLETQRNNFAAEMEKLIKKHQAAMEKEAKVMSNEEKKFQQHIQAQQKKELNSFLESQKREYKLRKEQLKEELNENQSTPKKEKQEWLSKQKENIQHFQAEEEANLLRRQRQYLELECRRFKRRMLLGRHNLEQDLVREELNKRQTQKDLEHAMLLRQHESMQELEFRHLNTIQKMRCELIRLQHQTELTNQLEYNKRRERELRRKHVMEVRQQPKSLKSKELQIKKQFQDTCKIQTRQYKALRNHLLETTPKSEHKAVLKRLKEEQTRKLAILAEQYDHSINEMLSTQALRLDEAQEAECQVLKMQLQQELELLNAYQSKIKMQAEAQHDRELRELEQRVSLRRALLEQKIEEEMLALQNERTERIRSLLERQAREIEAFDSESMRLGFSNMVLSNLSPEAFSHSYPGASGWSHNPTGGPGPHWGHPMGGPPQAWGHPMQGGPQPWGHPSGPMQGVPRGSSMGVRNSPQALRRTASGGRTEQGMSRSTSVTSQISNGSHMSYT

[5] = biological target: T2, Serine/threonine-protein kinase TAO1 (Homo sapiens); details: at 10 µM
[6] = biological target: T3, Serine/threonine-protein kinase TAO2 (Homo sapiens) (UniProt Q9UL54); details: at 1 µM
T3 sequence (whole entry): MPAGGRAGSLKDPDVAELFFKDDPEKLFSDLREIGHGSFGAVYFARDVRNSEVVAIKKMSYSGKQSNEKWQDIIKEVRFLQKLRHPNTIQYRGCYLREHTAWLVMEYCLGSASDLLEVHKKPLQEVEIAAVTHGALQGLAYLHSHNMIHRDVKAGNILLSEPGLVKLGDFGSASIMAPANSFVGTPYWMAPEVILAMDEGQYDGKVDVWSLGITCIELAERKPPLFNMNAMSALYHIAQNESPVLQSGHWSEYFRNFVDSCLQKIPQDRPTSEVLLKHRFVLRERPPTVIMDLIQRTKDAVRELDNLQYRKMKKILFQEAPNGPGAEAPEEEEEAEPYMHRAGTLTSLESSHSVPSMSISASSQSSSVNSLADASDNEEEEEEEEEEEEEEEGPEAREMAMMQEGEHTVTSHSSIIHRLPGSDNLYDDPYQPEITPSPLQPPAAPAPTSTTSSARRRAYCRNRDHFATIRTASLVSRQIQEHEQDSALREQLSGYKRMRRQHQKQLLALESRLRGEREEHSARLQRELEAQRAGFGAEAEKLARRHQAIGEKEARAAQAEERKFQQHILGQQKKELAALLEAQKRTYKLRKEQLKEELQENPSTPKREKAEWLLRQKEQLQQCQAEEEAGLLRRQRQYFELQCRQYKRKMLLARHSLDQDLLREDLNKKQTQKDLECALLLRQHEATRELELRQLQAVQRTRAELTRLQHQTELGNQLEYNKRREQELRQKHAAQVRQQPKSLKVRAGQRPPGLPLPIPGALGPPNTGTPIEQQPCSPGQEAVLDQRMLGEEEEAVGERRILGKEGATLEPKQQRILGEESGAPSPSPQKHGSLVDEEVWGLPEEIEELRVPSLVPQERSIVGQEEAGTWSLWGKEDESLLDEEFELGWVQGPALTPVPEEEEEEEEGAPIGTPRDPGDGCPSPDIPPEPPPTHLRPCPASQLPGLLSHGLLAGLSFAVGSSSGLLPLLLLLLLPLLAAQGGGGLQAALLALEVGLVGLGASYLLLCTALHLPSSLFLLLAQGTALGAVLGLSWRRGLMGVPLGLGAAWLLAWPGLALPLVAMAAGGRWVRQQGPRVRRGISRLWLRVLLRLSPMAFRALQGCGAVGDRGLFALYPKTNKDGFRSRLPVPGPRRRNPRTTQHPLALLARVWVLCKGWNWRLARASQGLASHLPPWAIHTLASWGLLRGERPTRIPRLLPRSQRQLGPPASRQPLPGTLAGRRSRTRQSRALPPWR

[7] = biological target: T3, Serine/threonine-protein kinase TAO2 (Homo sapiens); details: at 10 µM
[8] = biological target: T4, Serine/threonine-protein kinase TAO3 (Homo sapiens) (UniProt Q9H2K8); details: at 1 µM
T4 sequence (whole entry): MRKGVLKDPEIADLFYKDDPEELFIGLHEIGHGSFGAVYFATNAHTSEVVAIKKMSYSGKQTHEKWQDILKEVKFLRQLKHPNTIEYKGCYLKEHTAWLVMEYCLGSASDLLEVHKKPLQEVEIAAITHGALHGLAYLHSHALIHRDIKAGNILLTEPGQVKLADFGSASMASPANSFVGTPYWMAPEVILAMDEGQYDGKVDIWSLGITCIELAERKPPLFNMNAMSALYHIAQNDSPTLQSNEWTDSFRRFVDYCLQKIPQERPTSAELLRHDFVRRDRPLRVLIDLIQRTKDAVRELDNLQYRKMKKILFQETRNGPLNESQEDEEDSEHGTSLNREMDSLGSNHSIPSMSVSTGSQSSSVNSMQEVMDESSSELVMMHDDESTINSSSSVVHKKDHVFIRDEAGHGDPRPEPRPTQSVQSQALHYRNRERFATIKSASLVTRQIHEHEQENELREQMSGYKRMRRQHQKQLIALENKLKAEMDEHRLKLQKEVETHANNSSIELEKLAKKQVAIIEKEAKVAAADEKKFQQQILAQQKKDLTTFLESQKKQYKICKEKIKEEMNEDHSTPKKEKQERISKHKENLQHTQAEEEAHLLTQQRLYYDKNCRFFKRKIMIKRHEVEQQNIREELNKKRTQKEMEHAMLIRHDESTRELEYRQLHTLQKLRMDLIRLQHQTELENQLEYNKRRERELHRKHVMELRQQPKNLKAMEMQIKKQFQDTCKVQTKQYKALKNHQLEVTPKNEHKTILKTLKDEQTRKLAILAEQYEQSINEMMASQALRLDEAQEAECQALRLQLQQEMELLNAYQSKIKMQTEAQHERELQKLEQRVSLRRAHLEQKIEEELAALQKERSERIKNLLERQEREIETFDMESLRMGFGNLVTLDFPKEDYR

[9] = biological target: T4, Serine/threonine-protein kinase TAO3 (Homo sapiens); details: at 10 µM
[10] = biological target: T5, Serine/threonine-protein kinase TBK1 (Homo sapiens) (UniProt Q9UHD2); details: at 1 µM
T5 sequence (whole entry): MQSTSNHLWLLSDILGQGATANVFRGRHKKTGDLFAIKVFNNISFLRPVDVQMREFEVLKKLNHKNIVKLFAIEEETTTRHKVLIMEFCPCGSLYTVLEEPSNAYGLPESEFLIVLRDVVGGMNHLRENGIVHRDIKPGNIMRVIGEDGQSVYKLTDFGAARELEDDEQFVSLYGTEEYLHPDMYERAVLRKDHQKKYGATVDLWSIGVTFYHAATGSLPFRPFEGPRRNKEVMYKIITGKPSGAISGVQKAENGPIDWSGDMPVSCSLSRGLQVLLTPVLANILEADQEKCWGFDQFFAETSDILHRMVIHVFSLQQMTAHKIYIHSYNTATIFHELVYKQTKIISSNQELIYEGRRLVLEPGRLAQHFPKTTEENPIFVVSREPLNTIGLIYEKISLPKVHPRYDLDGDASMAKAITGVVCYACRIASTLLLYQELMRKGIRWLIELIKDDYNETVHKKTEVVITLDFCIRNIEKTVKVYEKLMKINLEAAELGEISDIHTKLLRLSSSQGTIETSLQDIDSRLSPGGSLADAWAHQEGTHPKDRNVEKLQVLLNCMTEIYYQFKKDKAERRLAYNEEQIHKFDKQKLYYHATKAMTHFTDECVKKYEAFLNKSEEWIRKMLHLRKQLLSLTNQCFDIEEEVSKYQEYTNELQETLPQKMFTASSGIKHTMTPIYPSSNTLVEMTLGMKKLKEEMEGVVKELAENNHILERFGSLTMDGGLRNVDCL

**Q.** Which results are given for `CC(C)(C)n1nc(Cc2cccc3ccccc23)c2c(N)ncnc21`?
**A.** residual activity [1]: 71%; residual activity [2]: 86%; residual activity [3]: 78%; residual activity [4]: 87%; residual activity [5]: 50%; residual activity [6]: 90%; residual activity [7]: 42%; residual activity [8]: 92%; residual activity [9]: 41%; residual activity [10]: 78%
